# The supplement of paper PMC10981050
# Several values for one entry are separate records, joined by “and”; a condition that tells them apart may be missing. Equal values may be shown once. Where a name gives a salt, the structure may show the parent alone.
# How the values were obtained:
# Assay in all cases: cell viability relative to vehicle control; higher = less cytotoxic
# Details in all cases: 10 µM
# K562 = system: K562
# In short: (§1)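 Each screen used CRISPR-edited mutant and wild-type clones from four leukaemia lines. Compounds were acoustically dispensed at a single 10 µM dose, and CellTiter-Glo luminescence was read after 48 h with the supernatant first removed. Viability was analysed in Genedata Screener and given as percent of the on-plate vehicle control.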
# MARIMO = system: MARIMO
# In short: as §1
# MOLM14 = system: MOLM14
# In short: as §1
# OCI-AML2 = system: OCI-AML2
# In short: as §1
SMILES,cell viability (K562; SRSF2 genotype: SRSF2 P95H/wt),cell viability (K562; SRSF2 genotype: SRSF2 wt/wt) [%],cell viability (MARIMO; SRSF2 genotype: SRSF2 P95H/wt) [%],cell viability (MARIMO; SRSF2 genotype: SRSF2 wt/wt) [%],cell viability (MOLM14; SRSF2 genotype: SRSF2 P95H/wt) [%],cell viability (MOLM14; SRSF2 genotype: SRSF2 wt/wt) [%],cell viability (OCI-AML2; SRSF2 genotype: P95H/wt) [%],cell viability (OCI-AML2; SRSF2 genotype: wt/wt) [%]
O=C(C[S+]([O-])C(c1ccccc1)c1ccccc1)NO (stereo unspecified) [Adrafinil],95.6% and 94.3%,103,92.9,96.4,95.3,102,91.8,110
O=C(O)C(=O)c1cn(Cc2ccccc2)c2ccc(-c3ccc(OC(F)(F)F)cc3)cc12 [Tiplaxtinin (PAI-039)],84.4% and 88.9%,90.3,92.3,101,90.9,93.8,97.4,103
COCC1(CO)C(=O)C2CCN1CC2 (stereo unspecified),35.9% and 43.5%,63.5,65.3,57.5,9.18,3.69,14.8,15.9
Cc1cc(SCc2sc(-c3ccc(C(F)(F)F)c(F)c3)nc2C)ccc1OCC(=O)O,100% and 101%,105,106,112,99.7,103,95.9,101
CC(C)=CCC[C@]1(C)C=Cc2c(O)c3c(c(CC=C(C)C)c2O1)O[C@]12C(=C[C@@H]4C[C@H]1C(C)(C)O[C@@]2(C/C=C(/C)C(=O)O)C4=O)C3=O [Gambogic Acid],1.29% and 0.59%,0.98,0.39,0.5,0.42,0.51,0.38,0.45
O=[N+]([O-])c1ncc[nH]1 [Azomycin (2-Nitroimidazole)],102% and 103%,101,101,101,95.3,100,97.8,96.8
COc1cc(C2OCC3C(c4cc(OC)c(OC5OC(CO)C(O)C(O)C5O)c(OC)c4)OCC23)cc(OC)c1OC1OC(CO)C(O)C(O)C1O (stereo unspecified) [Eleutheroside E],104% and 98.2%,101,97.3,97.9,98.5,107,102,112
Cc1cc(C(=O)CN2CCCC2)c(C)n1-c1ccc(F)cc1,93.7% and 94%,89.1,80.6,98.2,83.7,94.7,88.4,85.8
CCC12C=CCN3CC[C@@]4(c5ccc(OC)cc5N(C)[C@H]4[C@@](O)(C(=O)OC)[C@@H]1OC(C)=O)[C@@H]32 (stereo partly specified) [Vindoline],96.8% and 99.8%,99.4,101,107,105,105,103,116
COC(=O)C[C@](O)(CCC(C)(C)O)C(=O)O[C@@H]1C(OC)=C[C@]23CCCN2CCc2cc4c(cc2[C@H]13)OCO4 [Harringtonine],12.3% and 17.8%,20.6,8.47,4.47,2.72,1,5.78,10.9
ClCCN(Cc1ccccc1)Cc1ccccc1 [Dibenamine Hydrochloride],103% and 95.7%,91.5,94.9,104,94.8,103,83.5,89.3
CC1=C[C@@H]2C(=O)[C@]3(C=C(C)[C@H](O)[C@@]3(O)[C@@H]1O)[C@H](C)C[C@@H]1[C@H]2C1(C)C [20-Deoxyingenol],79.4% and 65.6%,65.1,76.2,100,39.8,14.8,18.2,52
CC[C@H](C)[C@@H]([C@@H](CC(=O)N1CCC[C@H]1[C@H](OC)[C@@H](C)C(=O)N[C@H](C)[C@@H](O)c1ccccc1)OC)N(C)C(=O)[C@@H](NC(=O)[C@@H](NC)C(C)C)C(C)C [Monomethyl auristatin E (MMAE)],11.7% and 32%,30.1,7.27,8.86,0.32,0.5,0.78,2.69
COc1c(C)c(O)cc2[o+]c(-c3ccccc3)ccc12.[O-][Cl+3]([O-])([O-])[O-] [Dracohodin perochlorate],80.8% and 78.3%,77.4,80.1,86.8,80.1,82.3,83.6,84.1
C[C@]12CC[C@H]3[C@@H](CCC4=CC(=O)C=C[C@@]43C)[C@@H]1CC[C@@H]2O [Boldenone],99.7% and 103%,110,101,104,105,110,113,111
CNCC(O)c1ccc(O)cc1 (stereo unspecified) [Synephrine (Oxedrine)],106% and 102%,94.5,103,98.5,97.4,101,98.4,106
CNC(C)Cc1ccccc1OC (stereo unspecified) [Methoxyphenamine Hydrochloride],98% and 100%,106,100,104,106,102,107,101
Cn1cc(C2=C(c3cn(C4CCN(Cc5ccccn5)CC4)c4ccccc34)C(=O)NC2=O)c2ccccc21,91.5% and 86.9%,91.3,93,101,76.9,91.3,110,111
C[C@]12CCC(=O)C(O)=C1CC[C@@H]1[C@@H]2CC[C@]2(C)C(=O)CC[C@@H]12 [Formestane],96.6% and 94.4%,102,93.2,107,107,103,104,112
O=C1C2CCN(CC2)C1(CO)CO,74.5% and 85.5%,73.3,83.6,73.8,34.1,41.8,56.2,47
O=C(CC1NCCCC1O)Cn1cnc2cc(Br)c(Cl)cc2c1=O (stereo unspecified) [Halofuginone],6.09% and 15.2%,11,8.89,3.03,0.77,0.52,0.78,5.46

SMILES,cell viability (K562; SRSF2 genotype: SRSF2 P95H/wt),cell viability (K562; SRSF2 genotype: SRSF2 wt/wt) [%],cell viability (MARIMO; SRSF2 genotype: SRSF2 P95H/wt) [%],cell viability (MARIMO; SRSF2 genotype: SRSF2 wt/wt) [%],cell viability (MOLM14; SRSF2 genotype: SRSF2 P95H/wt) [%],cell viability (MOLM14; SRSF2 genotype: SRSF2 wt/wt) [%],cell viability (OCI-AML2; SRSF2 genotype: P95H/wt) [%],cell viability (OCI-AML2; SRSF2 genotype: wt/wt) [%]
O=C(O)CNC(=O)C1C(=O)N(C2CCCCC2)C(=O)N(C2CCCCC2)C1=O,93.8% and 88.7%,83.9,86.5,101,83.8,94.1,98.8,98.5
N#C[C@H](O[C@@H]1O[C@H](CO[C@@H]2O[C@H](CO)[C@@H](O)[C@H](O)[C@H]2O)[C@@H](O)[C@H](O)[C@H]1O)c1ccccc1 [Amygdalin],104% and 107%,102,104,107,106,108,107,95.3
c1cc2c(cc1[C@H]1OC[C@H]3[C@@H]1CO[C@@H]3c1ccc3c(c1)OCO3)OCO2 [Sesamin (Fagarol)],92.3% and 97.8%,97.3,94.2,111,98.8,105,100,102
CN(C)C(=O)Oc1ccc[n+](C)c1 [Pyridostigmine Bromide (Mestinon)],93.7% and 96.7%,95.9,93.5,98.7,96.6,94.3,93.2,97
CC(C)c1ccc(CO)cc1 [4-Isopropylbenzyl Alcohol],107% and 98.3%,97.1,99.9,110,102,105,87.7,97.4
COC(=O)C1=CCCN(C)C1 [Arecoline HBr],93.5% and 96.8%,97.5,96,99,97.4,99.9,92,106
C=C1CC[C@H]2[C@@H](C=C(C)C(=O)[C@@]3(O)C[C@H](C)[C@H](O)[C@@H]3[C@H]1O)C2(C)C [Lathyrol],94.9% and 95.9%,96.9,92.5,102,97.1,96.8,105,99
CC[C@H]1[C@@H]2C[C@H]3[C@@H]4N(C)c5ccccc5[C@]45C[C@@H]([C@@H]2[C@H]5O)N3[C@@H]1O [Ajmaline],95.7% and 94%,98.5,90.6,96.2,94.6,98.4,93.9,97.9
COc1ccc2c(c1)/C(=C/c1cnc[nH]1)C(=O)N2,91.8% and 96.2%,88,33.7,39.8,22.1,3.31,15.4,24.6
C=C[C@H]1CN2CC[C@H]1C[C@H]2[C@H](O)c1ccnc2ccccc12 [Cinchonidine],87.9% and 96.3%,94.8,94.6,97.5,85.7,97.8,95.2,92.1
C#C[C@]1(O)C=C[C@H]2[C@@H]3CCC4=CC(=O)CC[C@@H]4[C@H]3CC[C@@]21CC [Gestodene],94.9% and 97.5%,95.4,90.9,97.2,94.2,97.1,99,94.8
CCc1c(C(=O)C(N)=O)c2c(OCC(=O)O)cccc2n1Cc1ccccc1,93.5% and 89.8%,88.8,82.6,92,93.1,95.2,84,90.6
CCCCC(C#N)(Cn1cncn1)c1ccc(Cl)cc1 (stereo unspecified) [Myclobutanil],105% and 99.5%,100,97,109,93.9,108,92.3,98.1
C[N+]1(C)[C@@H]2C[C@@H](OC(=O)[C@H](CO)c3ccccc3)C[C@H]1[C@@H]1O[C@@H]12 [Methscopolamine (Pamine)],97.7% and 84.7%,82.5,79.5,87.8,82.4,84.1,83.2,84.8
CCC(=O)O[C@H]1CC[C@H]2[C@@H]3CC[C@H]4CC(=O)[C@H](C)C[C@]4(C)[C@H]3CC[C@]12C [Drostanolone Propionate],85.6% and 88.6%,79.2,72.7,44.8,77.4,83.8,63.7,57.3
CC1(C)C(=O)N(c2ccc(C#N)c(C(F)(F)F)c2)C(=O)N1CCCCO,89% and 95%,92.3,91.5,103,93.5,104,88.6,96.6
CC(=O)Nc1ccc(Cc2ccc(NC(C)=O)cc2)cc1,104% and 107%,107,105,106,106,104,104,113
COC1=C[C@]23CCCN2CCc2cc4c(cc2[C@@H]3[C@@H]1O)OCO4 [Cephalotaxine],91.4% and 93.8%,93.5,91,93.2,96.1,96.5,90.8,91.4
CC(C)C(Br)C(=O)NC(N)=O (stereo unspecified) [Bromisoval],99.8% and 99.2%,94.8,95.8,108,92,104,93.2,95
C=CC1CN2CCC1CC2C(O)c1ccnc2ccccc12 (stereo unspecified) [Cinchonine.cdx],98.1% and 107%,102,105,105,95.8,104,120,99.7
CN1c2ccccc2C(NCCCCCCC(=O)O)c2ccc(Cl)cc2S1(=O)=O (stereo unspecified) [Tianeptine sodium],99.4% and 97.1%,97.6,106,108,107,101,98.4,111
